This is an account of results in PubChem BioAssay AID504429 (National Center for Advancing Translational Sciences (NCATS), 2011).

Some of the results follow. The source made the active and inactive calls.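 How the source made its calls: active means compounds whose dose response shows an inhibitor phenotype against the kinase Dyrk1b; inactive means compounds showing no inhibitor phenotype.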

Sequence of Dual specificity tyrosine-phosphorylation-regulated kinase 1B (Homo sapiens) (Q9Y463 whole entry, looked up, canonical isoform): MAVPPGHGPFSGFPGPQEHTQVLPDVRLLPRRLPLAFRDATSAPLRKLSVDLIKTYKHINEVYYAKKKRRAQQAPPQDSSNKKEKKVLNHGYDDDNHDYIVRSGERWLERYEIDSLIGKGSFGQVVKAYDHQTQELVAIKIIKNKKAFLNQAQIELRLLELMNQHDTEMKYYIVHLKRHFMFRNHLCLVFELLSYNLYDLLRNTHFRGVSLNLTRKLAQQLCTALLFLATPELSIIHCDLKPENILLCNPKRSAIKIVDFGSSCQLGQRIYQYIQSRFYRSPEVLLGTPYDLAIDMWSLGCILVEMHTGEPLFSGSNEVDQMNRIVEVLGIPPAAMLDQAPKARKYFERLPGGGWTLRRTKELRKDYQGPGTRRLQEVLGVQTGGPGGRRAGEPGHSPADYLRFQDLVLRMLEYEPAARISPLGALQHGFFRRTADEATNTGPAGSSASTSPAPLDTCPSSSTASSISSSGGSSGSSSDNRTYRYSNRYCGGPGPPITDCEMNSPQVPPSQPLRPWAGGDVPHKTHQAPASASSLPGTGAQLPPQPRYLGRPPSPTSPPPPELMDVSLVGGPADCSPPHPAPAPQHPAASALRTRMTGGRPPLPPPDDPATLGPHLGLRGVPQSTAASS

The assay addresses Dual specificity tyrosine-phosphorylation-regulated kinase 1B (Homo sapiens) (UniProt Q9Y463). In words: Kinase Inhibition Study on Inhibitors of Dyrk1b (Reaction Biology data). Conditions: Recombinant Dyrk1b kinase assay, 10 uM ATP. The source says:
NIH Molecular Libraries Probe Production Centers Network [MLPCN] NIH Chemical Genomics Center [NCGC] MLPCN Grant: 1R03MH084827-01 Assay Submitter (PI): Tom Misteli NCGC Assay Overview: Alternative splicing of pre-mRNAs plays a major role in the regulation of eukaryotic gene expression. Alternative splicing is now thought to be one of the primary reasons for the complexity of higher organisms leading to an average of three protein isoforms per gene. Aberrant splicing can lead to a number of diseases and is known to play a role in rare genetic diseases such as progeria syndrome. Hutchinson-Gilford Progeria Syndrome (HGPS) is a pediatric premature aging disease caused by a spontaneous mutation in the lamin A/C (LMNA) gene due to a single point mutation in the lamin A gene effecting 1 in 4 million people. To identify both specific splicing modulators of the lamin A gene as well as general splicing modulators, a cell-based HTS assay was developed using a minigene reporter system (AIDs, 1459 & 1487). […] The Clk family is part of the CMGC group of protein kinases which includes Dyrks and are essential kinases found in all eukaryotes. […] This AID is to summarize the activity of these analogs in Dyrk1b.
All kinase reactions were performed using 10 uM ATP in the assay. 100% activity was taken from kinase reactions with DMSO alone (the vehicle used for compound stock solutions).
In the case of `CN(Cc1cncn1C)c1ncnc2ccc(-c3ccc4c(c3)OCO4)cc12`, the Potency was 15 µM (active).

As to `c1nc(N2CCOCC2)c2cc(-c3ccc4c(c3)OCO4)ccc2n1`, the Potency was 5.22 µM (active).

Consider `CC(Nc1ncnc2ccc(-c3ccc4c(c3)OCO4)cc12)c1ccco1` (stereo not drawn), for which the Potency is 8.14 µM (active).
